Assay [1] in a line: resazurin metabolic signal in HepG2 cells – cell-based, resazurin fluorescence, 24 h, PK04 Diversity Set, profiling panel (AID 1172). Also: test concentration not given here. Particulars: HepG2 viability, higher = more signal. For orientation: Resazurin is reduced to fluorescent resorufin, in cell work by metabolically active cells.
The nature of assay [2]: budding yeast growth changes without added modifier – OD600, strain BY4716, 24 h, basal condition, primary screen (AID 1173). Particulars: S. cerevisiae BY4716 growth, OD600, 24 h; higher = more signal, called active from +8 up or from −8 down.
The nature of assay [3]: viability profiling in MM1S myeloma cells – cell-based, resazurin fluorescence, basal, 24 h, PK04 Diversity Set, profiling panel (AID 1174).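 Also: MM1S multiple myeloma cell line; test concentration not given here.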 Particulars: higher = more signal, called active from +8 up or from −8 down.
Assay [4] addresses Dihydroorotate dehydrogenase (quinone), mitochondrial (Plasmodium falciparum (isolate 3D7)) (UniProt Q08210). Put plainly: inhibition of P. falciparum DHODH – biochemical, C-terminal His tag, absorbance 600 nm, primary screen (AID 1175).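 Also: recombinant parasite enzyme with a five histidine tag at its C terminus; test concentration not given here.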 Particulars: PfDHODH enzyme, DCIP absorbance 600 nm; higher = more signal, called active from +8 up or from −8 down.
Assay [5] can be described thus: inhibition of PAO1 biofilm formation – strain PAO1, LB-PBS medium, absorbance 600 nm, primary screen (AID 1176). Also: test concentration not given here. The settings on record: P. aeruginosa PAO1 growth/biofilm, A600, 12 h; higher = more signal.
Assay [6] in a line: growth modulation of vineyard yeast isolate – strain RM11-1a, OD600, basal, 24 h, primary screen (AID 1177).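 Also: cultures grown under basal conditions with no added stressor; test concentration not given here.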 The settings on record: S. cerevisiae RM11-1a growth, OD600, 24 h; higher = more signal, called active from +8 up or from −8 down.
The nature of assay [7]: growth of efflux-deficient E. coli DRC39 – strain DRC39, OD650, 24 h, E. coli filamentation inducers, primary screen (AID 1178).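 Also: growth measured as culture turbidity by optical density at 650 nm; test concentration not given here.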 The settings on record: E. coli DRC39 acrAB, higher = more signal, called active from +8 up or from −8 down.
Assay [8] is described as follows: growth of efflux-deficient E. coli DRC39 – strain DRC39, OD650, 48 h, E. coli filamentation inducers, primary screen (AID 1179).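 Also: screen aims at cell division blockers that make cells filament.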 The settings on record: E. coli DRC39 delta-acrAB growth, higher = more signal, called active from +8 up or from −8 down.
The nature of assay [9]: viability profiling in RPMI8226 myeloma cells – cell-based, resazurin fluorescence, basal, 24 h, PK04 Diversity Set, profiling panel (AID 1180).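 Also: RPMI8826 multiple myeloma cell line at 5000 cells per well; test concentration not given here.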 Particulars: higher = more signal.
Assay [10] deals with E3 ubiquitin-protein ligase XIAP (Homo sapiens) (UniProt P98170). The assay can be described thus: small molecules binding XIAP protein – biophysical, small-molecule microarray, fluorescence 635 nm, primary screen (AID 1181).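 Also: score merges 667 nm emission and signal to noise over triplicate slides.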 Particulars: higher = more signal.

Structures are written as SMILES. Activity calls are given as the source filed them. Unless noted, no rule for the calls is given here.

Drawing on PubChem BioAssay, this text covers z-score and composite z-score for twelve compounds.

Sequence of E3 ubiquitin-protein ligase XIAP (Homo sapiens) (P98170 whole entry, looked up): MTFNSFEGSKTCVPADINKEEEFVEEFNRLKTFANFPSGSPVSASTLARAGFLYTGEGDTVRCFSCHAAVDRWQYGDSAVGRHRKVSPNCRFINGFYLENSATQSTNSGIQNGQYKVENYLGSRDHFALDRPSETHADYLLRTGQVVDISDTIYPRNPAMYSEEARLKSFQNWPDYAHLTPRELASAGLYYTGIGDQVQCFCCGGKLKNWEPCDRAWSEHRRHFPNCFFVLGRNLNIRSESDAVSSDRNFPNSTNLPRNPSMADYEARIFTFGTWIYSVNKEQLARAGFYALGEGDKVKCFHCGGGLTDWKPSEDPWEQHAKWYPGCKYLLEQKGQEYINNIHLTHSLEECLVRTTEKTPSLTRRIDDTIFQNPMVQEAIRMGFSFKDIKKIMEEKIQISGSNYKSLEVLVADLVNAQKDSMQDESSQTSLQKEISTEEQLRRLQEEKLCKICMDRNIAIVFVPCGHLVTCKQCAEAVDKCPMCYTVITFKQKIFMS
Sequence of Dihydroorotate dehydrogenase (quinone), mitochondrial (Plasmodium falciparum (isolate 3D7)) (Q08210 whole entry, looked up): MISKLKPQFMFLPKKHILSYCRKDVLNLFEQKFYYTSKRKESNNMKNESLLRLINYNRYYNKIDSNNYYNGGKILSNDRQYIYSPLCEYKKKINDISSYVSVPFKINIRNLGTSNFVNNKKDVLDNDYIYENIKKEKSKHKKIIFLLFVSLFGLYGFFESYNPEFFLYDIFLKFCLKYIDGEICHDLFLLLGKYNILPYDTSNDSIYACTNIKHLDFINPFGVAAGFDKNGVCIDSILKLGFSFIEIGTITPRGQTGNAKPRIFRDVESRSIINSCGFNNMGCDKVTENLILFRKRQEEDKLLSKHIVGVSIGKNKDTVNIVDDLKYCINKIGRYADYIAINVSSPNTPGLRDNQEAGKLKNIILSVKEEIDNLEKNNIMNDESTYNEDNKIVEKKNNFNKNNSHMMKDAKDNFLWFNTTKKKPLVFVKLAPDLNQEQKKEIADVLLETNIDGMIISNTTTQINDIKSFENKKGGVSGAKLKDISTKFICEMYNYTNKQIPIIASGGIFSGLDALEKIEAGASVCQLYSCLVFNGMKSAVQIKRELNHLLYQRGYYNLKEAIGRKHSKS

Take `C=C(/C(=C/C[C@H](OC(C)=O)c1ccc(OCCO)cc1)c1cnc2ccccc2c1)C(C)C`: the z-score in assay [1] was 1.93; in assay [2], -1.34 (inactive); in assay [3] it was -0.97 (inactive); in [5], -0.092 (inactive); in [6] it was -0.705 (inactive); in assay [7], 0.263 (inactive). The values for the z-score in assay [8] and in assay [9] were -0.511 (inactive) and -0.853, respectively. For the same compound, the composite z-score in [4] was -5.53 (inactive); in assay [10] it was 0.102.
Regarding `CO[C@@H]1COC(=O)[C@H](C)NC(=O)[C@@H](C)COC(=O)CCC[C@H]1C`, the z-score is 0.868 in assay [1]; 0.0728 (inactive) in assay [2]; -0.516 (inactive) in assay [3]; -0.892 (inactive) in [5]; 0.0233 (inactive) in [6]; 0.277 (inactive) in assay [7]. For the same compound, the z-score in assay [8] was -0.297 (inactive); in [9] it was -0.0734. Also, the composite z-score is -0.926 (inactive) in [4] and -0.153 in assay [10].
For `CCCC[C@@H]1C[C@H]1[C@@H](NS(=O)(=O)c1cccc2cccnc12)c1ccc(-c2ccccc2)cc1`, the z-score was -0.279 in assay [1]; 0.444 (inactive) in assay [2]; -0.251 (inactive) in [3]; 0.411 (inactive) in assay [5]; 0.269 (inactive) in assay [6]; -0.366 (inactive) in assay [7]. The z-score is -0.166 (inactive) in assay [8] and -0.611 in assay [9]. Also, the composite z-score is -0.151 (inactive) in assay [4] and -0.0559 in assay [10].
Take `COc1ccc(O[C@H]2C=C[C@@H](c3ccccc3)O[C@@H]2COC(=O)CCC(C)=NO[C@H](C)c2cn([C@@H]3COC[C@H]3O)nn2)cc1`: the z-score in assay [1] is 0.896; in assay [2], -0.419 (inactive); in assay [3], -0.191 (inactive); in [5] it was -0.467 (inactive); in assay [6] it was -0.572 (inactive); in assay [7], -1.09 (inactive). The z-score in [8] was -0.033 (inactive); in assay [9], 0.18. In addition, the composite z-score was -4.78 (inactive) in [4] and -0.138 in assay [10].
With `COc1ccc(COC(=O)NN=C2C[C@@H](O)[C@@H](O)[C@@H]3[C@@H]4C(=O)N(c5ccc(F)cc5F)C(=O)[C@@H]4CC[C@@H]23)cc1`, the z-score in assay [1] was 0.631; in assay [2], 0.64 (inactive); in assay [3], 0.527 (inactive); in [5], -0.176 (inactive); in assay [6], 0.968 (inactive); in assay [7], 0.583 (inactive). For the same compound, the z-score was 0.644 (inactive) in [8] and 0.635 in [9]. The composite z-score in assay [4] was 0.0922 (inactive); in assay [10], -0.173.
For `CCOC(=O)[C@H](Cc1ccccc1)NC(=O)CCC1CC(OC(=O)NCc2ccc3c(c2)OCO3)CC2(CCCC(COC(=O)NCC(c3ccccc3)c3ccccc3)O2)O1` (stereo not given in full), the z-score in assay [1] was 0.56; in assay [2] it was -1.14 (inactive); in [3], 0.328 (inactive); in [5], 0.405 (inactive); in assay [6], 0.445 (inactive); in assay [7], 0.816 (inactive). The z-score is 0.381 (inactive) in assay [8] and 0.909 in [9]. In addition, the composite z-score in assay [4] was -0.219 (inactive); in assay [10], -0.0351.
Regarding `CO[C@H]1O[C@H](CO)[C@@H](OC(=O)Nc2ccc3c(c2)OCO3)[C@H](OC(=O)Nc2ccccc2-c2ccccc2)[C@@H]1OC(=O)Nc1ccccc1-c1ccccc1`, the z-score in [1] was -0.659; in assay [2], 1.42 (inactive); in [3] it was -0.443 (inactive); in assay [5] it was 1.14 (inactive); in assay [6], 2.33 (inactive); in assay [7] it was -0.243 (inactive). For the same compound, the z-score is -0.0545 (inactive) in assay [8] and -0.427 in [9]. Moreover, the composite z-score in [4] is 0.237 (inactive); in assay [10] it was 0.28.
Turning to `CC(C)[C@@H](OCc1ccccc1)[C@H](C)C=NOC[C@@H](C)[C@H](OCc1ccccc1)C(C)C`, the z-score is -0.914 in [1]; 0.425 (inactive) in [2]; -0.908 (inactive) in [3]; -0.324 (inactive) in [5]; -0.089 (inactive) in assay [6]; 0.705 (inactive) in assay [7]. Further, the values for the z-score in [8] and in assay [9] were 1.09 (inactive) and -1.11, respectively. Further, the values for the composite z-score in [4] and in assay [10] were -0.213 (inactive) and -0.345, respectively.
As to `COCCCNC(=O)[C@]1(Cc2ccccc2)N=C(c2ccc(OCCCO)cc2)O[C@@H]1c1ccccc1`, the z-score was 0.754 in [1]; -0.706 (inactive) in [2]; 0.325 (inactive) in assay [3]; 0.494 (inactive) in [5]; -0.499 (inactive) in [6]; 0.156 (inactive) in assay [7]. In addition, the z-score is -1.11 (inactive) in [8] and 0.778 in assay [9]. For the same compound, the composite z-score in [4] is -0.0882 (inactive); in [10] it was -0.0118.
In the case of `CC(C)(C)OC(=O)CC[C@]1(C(=O)NCc2ccccc2)N=C(c2ccc(OCCCO)cc2)O[C@H]1c1ccccc1`, the z-score in [1] is 0.461; in [2], 0.69 (inactive); in assay [3], -0.768 (inactive); in assay [5], 0.469 (inactive); in [6], 0.543 (inactive); in [7], 0.732 (inactive). Further, the z-score in [8] was 0.03 (inactive); in [9], -0.135. Besides, the composite z-score in assay [4] is 0.218 (inactive); in assay [10] it was -0.16.
In the case of `C[C@@H]1C=CCC(=O)OC[C@H](C)C(=O)OC[C@H]2O[C@H]1C=C[C@H]2O`, the z-score is 0.0061 in assay [1]; -0.368 (inactive) in assay [2]; 0.313 (inactive) in [3]; -0.814 (inactive) in assay [5]; 1.14 (inactive) in assay [6]; 0.0992 (inactive) in [7]. Besides, the z-score was -0.249 (inactive) in [8] and 0.52 in [9]. Further, the composite z-score in assay [4] is 0.603 (inactive); in assay [10], -0.379.
Consider `CO[C@H]1COC(=O)[C@@H]2CCCN2C(=O)[C@@H](C)COC(=O)CC=C[C@@H]1C`, for which the z-score in assay [1] is 0.264; in [2], -0.0361 (inactive); in assay [3], 0.285 (inactive); in assay [5], -0.725 (inactive); in [6], 0.023 (inactive); in assay [7], 0.488 (inactive). For the same compound, the z-score in [8] is 0.362 (inactive); in assay [9], 0.0409. The composite z-score in [4] is -1.95 (inactive); in [10], 0.285.
